These results are taken from PubChem BioAssay (Tox21).

For assay [1], the target named is Progesterone receptor (Homo sapiens) (UniProt P06401). In words: qHTS assay to identify small molecule agonists of the progesterone receptor (PR) signaling pathway (AID 1346784; calls by dose curve; note: nearly all actives have a fitted effect of over 30% in size). In short, it runs like this:
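Agonist qHTS: compounds pinned onto 3,000 PR-UAS-bla HEK 293T cells per well in charcoal-stripped serum medium, 16hr at 37C, then beta-lactamase activity measured by LiveBLAzer FRET fluorescence after 2 hours at room temperature.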
A general note: qHTS replaces the single test concentration by a dilution series.

The target is the same in assay [2]. In words: qHTS assay to identify small molecule antagonists of the progesterone receptor (PR) signaling pathway (AID 1346795; active = well fitted inhibition curve with a large enough effect in the signal ratio in the repeat runs, not every such curve was filed as active; the % refers to the signal ratio; note: potency is the fitted concentration of half-maximal effect). The gist of the method: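 Antagonist mode with agonist R5020 at 1 nM final and 16 hr incubation at 37C. Reporter was beta-lactamase driven by UAS in HEK293T (PR-UAS-bla), 2% charcoal-stripped serum; signal from LiveBLAzer FRET substrate, 2 hr at room temperature.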

Assay [3] is described as follows: qHTS assay to identify small molecule antagonists of the TGF-beta/Smad signaling pathway - cell viability counter screen (AID 1346824). Note: nearly all actives have a fitted effect of over 50% in size. The gist of the method:
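Cytotoxicity counter-screen run in the same wells as the beta-lactamase Smad reporter read: CellTiter-Glo luminescence after 30 min at room temperature. HEK 293T SBE-bla cells had 5 hr compound exposure at 37 C with TGF-beta1 (0.25 ng/mL stock).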

A short description of assay [4]: qHTS assay to identify small molecule agonists of the TGF-beta/Smad signaling pathway - cell viability counter screen (AID 1346829). Note: top concentration of the series differs between compounds; nearly all actives have a fitted effect of over 45% in size. The gist of the method:
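Same-well cytotoxicity: CellTiter-Glo added after the 2 hr room-temperature beta-lactamase substrate step, luminescence measured 30 min later; cells had 5 hr of compound at 37 C.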

A short description of assay [5]: qHTS assay to identify small molecule agonists of the TGF-beta/Smad signaling pathway (AID 1346859; active = well fitted activation curve with a large enough effect in the signal ratio in the repeat runs, not every such curve was filed as active; the % refers to the signal ratio; note: series mostly up to about 77 µM). The gist of the method: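 Fluorescence (ex 405 nm; em 460 and 530 nm) was read 2 h after LiveBLAzer FRET substrate at RT. The preceding compound treatment of overnight-plated SBE-bla HEK293T cells lasted 5 h at 37 C.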
The target in assay [6] is Thyrotropin-releasing hormone receptor (Homo sapiens) (UniProt P34981). In words: qHTS assay to identify small molecule antagonists of the thyrotropin-releasing hormone receptor (TRHR) signaling pathway (AID 1346877; active = well fitted inhibition curve with a large enough effect in the repeat runs, not every such curve was filed as active; note: potency is the fitted concentration of half-maximal effect). In short, it runs like this: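 Human TRHR in HEK293 cells; inhibition of the intracellular calcium rise triggered by 1 nM TRH was followed by fluorescence over 3 min. Compounds were run at 15 concentrations, three replicates each.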
Sequence of Thyrotropin-releasing hormone receptor (Homo sapiens) (P34981 whole entry, looked up): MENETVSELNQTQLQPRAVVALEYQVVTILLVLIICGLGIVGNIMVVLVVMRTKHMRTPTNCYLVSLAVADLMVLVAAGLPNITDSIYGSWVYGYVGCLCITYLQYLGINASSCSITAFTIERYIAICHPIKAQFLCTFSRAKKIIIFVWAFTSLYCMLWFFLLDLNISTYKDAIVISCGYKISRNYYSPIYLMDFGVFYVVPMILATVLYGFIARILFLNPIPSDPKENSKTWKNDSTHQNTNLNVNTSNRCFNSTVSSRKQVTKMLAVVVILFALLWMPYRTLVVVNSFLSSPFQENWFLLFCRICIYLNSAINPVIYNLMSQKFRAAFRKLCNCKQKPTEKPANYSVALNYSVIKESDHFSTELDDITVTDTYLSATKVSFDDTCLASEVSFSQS

For assay [7] the target is unchanged. In words: qHTS assay to identify small molecule agonists of the thyrotropin-releasing hormone receptor (TRHR) signaling pathway (AID 1346891; calls by dose curve; note: potency is the fitted concentration of half-maximal effect; for activation: series mostly up to about 58 µM). In short, it runs like this:
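Agonist-mode intracellular calcium readout: kinetic fluorescence over 3 min at 1 s intervals after compound addition to TRHR-HEK293 cells (18 h seeded, 2 h dye-loaded at 37 C). Fifteen concentrations, triplicates.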

A short description of assay [8]: Human pregnane X receptor (PXR) small molecule agonists, qHTS cell viability counter screen (AID 1346977). Note: nearly all actives have a fitted effect of over 50% in size. Note: potency is the fitted concentration of half-maximal effect. In short, it runs like this:
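Same-well viability read: CellTiter-Fluor added after 23 hr compound exposure, fluorescence measured 1 hr later. Cells were PXR-Luc HepG2 seeded at 2,000/well in 5% charcoal-stripped FBS medium, rested 5 hr before dosing at 37 C.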

Assay [9] can be described thus: qHTS assay to identify small molecule antagonists of the progesterone receptor (PR) signaling pathway - cell viability counter screen (AID 1346798). Note: series mostly up to about 92 µM; nearly all actives have a fitted effect of over 50% in size. In short, it runs like this: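 Cytotoxicity read as CellTiter-Glo luminescence (30 min, room temperature) in the same wells as the beta-lactamase readout. HEK293T PR-UAS-bla cells in charcoal-stripped 2% FBS received compound and R5020, then 16 h at 37C, 5% CO2.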

Assay [10] can be described thus: qHTS assay to identify small molecule agonists of the progesterone receptor (PR) signaling pathway - cell viability counter screen (AID 1346799; calls by dose curve; note: nearly all actives have a fitted effect of over 45% in size). In short, it runs like this:
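Cytotoxicity measured by CellTiter-Glo luminescence (30 min, RT) in the same wells as the PR beta-lactamase agonist read. Those HEK293T cells had 16 h compound treatment at 37 C in 2% charcoal-stripped FBS medium.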

Results filed as inconclusive are left out. Active and inactive are the calls of the source. Unless noted, calls come from the whole dose curve; as a rule, active = well fitted curve in the direction sought with a large enough effect in the repeat runs; inconclusive = weak or mixed curves; inactive = no such curve, though single readings can be large; an effect the other way counts as inactive or inconclusive.

Sequence of Progesterone receptor (Homo sapiens) (P06401 whole entry, looked up): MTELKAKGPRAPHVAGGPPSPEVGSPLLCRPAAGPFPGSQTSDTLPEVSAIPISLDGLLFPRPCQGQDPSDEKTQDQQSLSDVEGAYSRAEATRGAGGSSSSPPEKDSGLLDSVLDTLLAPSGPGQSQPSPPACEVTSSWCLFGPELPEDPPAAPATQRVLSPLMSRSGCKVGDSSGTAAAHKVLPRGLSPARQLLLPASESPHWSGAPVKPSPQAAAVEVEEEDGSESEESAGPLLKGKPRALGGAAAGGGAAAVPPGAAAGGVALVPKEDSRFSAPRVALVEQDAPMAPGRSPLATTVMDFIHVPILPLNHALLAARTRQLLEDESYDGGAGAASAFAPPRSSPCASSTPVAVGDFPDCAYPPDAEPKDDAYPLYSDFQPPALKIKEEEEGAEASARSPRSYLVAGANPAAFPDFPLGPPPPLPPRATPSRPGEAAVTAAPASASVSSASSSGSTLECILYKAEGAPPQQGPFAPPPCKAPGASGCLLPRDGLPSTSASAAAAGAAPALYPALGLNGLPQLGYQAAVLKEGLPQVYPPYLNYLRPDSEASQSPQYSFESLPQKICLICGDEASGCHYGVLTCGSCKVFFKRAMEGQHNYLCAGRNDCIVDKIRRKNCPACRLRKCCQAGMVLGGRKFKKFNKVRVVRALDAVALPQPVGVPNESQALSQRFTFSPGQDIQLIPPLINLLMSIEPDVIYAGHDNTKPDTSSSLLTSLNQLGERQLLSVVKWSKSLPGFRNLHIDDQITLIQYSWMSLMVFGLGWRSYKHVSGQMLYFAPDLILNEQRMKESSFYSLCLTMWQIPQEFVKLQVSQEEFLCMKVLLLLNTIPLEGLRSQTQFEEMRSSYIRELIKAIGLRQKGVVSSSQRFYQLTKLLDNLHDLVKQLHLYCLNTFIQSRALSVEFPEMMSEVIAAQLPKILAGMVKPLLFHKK

For `COCC(C)N(C(=O)CCl)c1c(C)csc1C` (stereo not given), the Potency entry in [1], in [3], in assay [4], in assay [6], in [7] and in assay [8] was “inactive” throughout. The Potency in assay [2] was 54.5 µM (active). Further, the result in assay [5] was inactive.

`CCOc1ccc(C(C)(C)COCc2cccc(Oc3ccccc3)c2)cc1`: the Potency result in assay [1], in assay [2], in assay [3], in [4], in assay [6] and in assay [7] was “inactive” each time. Besides, the Potency result in assay [8] was “inactive”. Moreover, in assay [5], the result was inactive.

Take `OC(c1ccc(Cl)cc1)(c1ccc(Cl)cc1)c1cccnc1`: the Potency result in assay [1], in assay [3], in assay [6] and in assay [7] was “inactive” throughout. Further, in assay [2], the Potency is 17.2 µM (active). Besides, the call in assay [5] was inactive.

Consider `CCO[C@H]1O[C@@H]2OC3(C)CC[C@H]4[C@H](C)CC[C@@H]([C@H]1C)[C@@]24OO3`, for which the Potency result in assay [1], in assay [9], in assay [10], in assay [3], in assay [4] and in assay [6] was “inactive” each time. For the same compound, the Potency result in assay [7] and in [8] was “inactive” in each case. Also, the call in assay [5] was inactive.

`CCCCc1c(C)nc(NCC)nc1OS(=O)(=O)N(C)C`: the Potency result in [1], in assay [3], in assay [4], in assay [6] and in [7] was “inactive” each time. Also, the Potency is 27.3 µM (active) in assay [2] and 61.1 µM (active) in assay [8]. The outcome in [5] was inactive.

Take `N#CCC#N`: the Potency entry in assay [1], in [2], in assay [10], in assay [3], in assay [4] and in [6] was “inactive” each time. In assay [7], the Potency entry is “inactive”. For the same compound, the compound was called inactive in assay [5].

On to `COP(=S)(OC)Oc1ccc([N+](=O)[O-])cc1Cl`, for which the Potency entry in assay [1], in assay [2], in assay [10], in assay [3], in [4] and in [6] was “inactive” each time. Besides, in assay [7], the Potency entry is “inactive”. Further, in assay [5], the compound was called inactive. Further, the Potency in [8] is 34.4 µM (active).

On to `O=S1(=O)OC(c2cc(Br)c(O)c(Br)c2)(c2cc(Br)c(O)c(Br)c2)c2ccccc21`, for which the Potency entry in assay [1], in assay [2], in assay [3], in [4], in [6] and in assay [7] was “inactive” in each case. For the same compound, the compound was called inactive in assay [5]. The Potency in assay [8] was 12.5 µM (active).

As to `O=C1CN=C(c2ccccc2)c2cc(Cl)ccc2N1CC1CC1`, the Potency entry in assay [1], in assay [3], in [4], in assay [6], in assay [7] and in assay [8] was “inactive” each time. The Potency in assay [2] was 11.4 µM (active). For the same compound, the compound was classed as inactive in assay [5].

On to `CC(O)(CS(=O)(=O)c1ccc(F)cc1)C(=O)Nc1ccc(C#N)c(C(F)(F)F)c1` (stereo not given), for which the Potency entry in assay [1], in assay [9], in assay [10], in assay [3], in assay [4] and in assay [6] was “inactive” throughout. Besides, the Potency entry in assay [7] and in [8] was “inactive” each time. Also, in assay [5], the result was inactive.

Turning to `O=C1NCN(c2ccccc2)C12CCN(CCCOc1ccc(F)cc1)CC2`, the Potency result in [1], in assay [9], in assay [10], in [3] and in assay [4] was “inactive” in each case. The result in assay [5] was inactive. Besides, the figures for the Potency in assay [6], in assay [7] and in assay [8] were 6.58 µM (active), 6.01 µM (active) and 6.68 µM (active), respectively.
